Results on 39 compounds are retold here after the supplement of paper PMC8699584.

Values joined by “and” are separate entries in the source; they are usually repeats but may differ in a detail not shown here. Equal values may be shown once. Where a name gives a salt, the structure may show the parent alone. ± gives the standard deviation of the averaged measurements.

As usually defined, the cell viability is a read-out of living cells in per cent, often relative to untreated cells.

The subject of the experiment is Molm13. As to the kind of experiment: cell viability relative to DMSO control (bortezomib = 0%); higher = less growth inhibition. The settings on record: 10 nM; 72 h. A digest of the protocol: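 Acute myeloid leukemia cells were plated at 1000 cells per well in 50 µL onto a 679-compound library of approved and investigational agents in 384-well plates and exposed to a single 10 nM dose for 72 h, in duplicate. Cell viability was measured by CellTiter-Glo luminescence on an EnVision reader. Readings were scaled to percentages by per-plate linear regression, with DMSO-treated cells set at 100% and positive-control-treated cells at 0%.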
In the case of `CCS(=O)(=O)N1CC(CC#N)(n2cc(-c3ncnc4[nH]ccc34)cn2)C1` [Baricitinib†(Phosphate)], the cell viability is 112 ± 13%.

Regarding `Cc1ccc(C(=O)Nc2ccc(CN3CCN(C)CC3)c(C(F)(F)F)c2)cc1C#Cc1cnc2[nH]ncc2c1` [GZD824 Dimesylate], the cell viability is 4.07 ± 5.9%.

In the case of `COc1cc2ccc(=O)oc2cc1O` [Scopoletin], the cell viability was 102.2 ± 0.33%.

Take `CO[C@@H]1[C@H](N(C)C(=O)c2ccccc2)C[C@H]2O[C@]1(C)n1c3ccccc3c3c4c(c5c6ccccc6n2c5c31)C(=O)NC4` [PKC-412(Midostaurin)]: the cell viability worked out at 95.04 ± 0.94%.

Regarding `CN1C(=O)C(c2c[nH]c3ccccc23)=C(c2c[nH]c3ccccc23)C1=O` [Bisindolylmaleimide V], the cell viability was found to be 124 ± 11%.

On to `CCn1c(=O)c(-c2ccc(-c3cncs3)cc2Cl)cc2cnc(Nc3ccc(N4CCN(C)CC4)cc3)nc21`, for which the cell viability is 106 ± 6.4%.

On to `CC(C)=CCC[C@](C)(O[C@@H]1O[C@H](CO[C@@H]2O[C@H](CO)[C@@H](O)[C@H](O)[C@H]2O)[C@@H](O)[C@H](O)[C@H]1O)[C@H]1CC[C@]2(C)[C@@H]1[C@H](O)C[C@@H]1[C@@]3(C)CC[C@H](O[C@@H]4O[C@H](CO)[C@@H](O)[C@H](O)[C@H]4O)C(C)(C)[C@@H]3CC[C@]12C` [Gypenoside XVII], for which the cell viability is 95.8 ± 9.3%.

`COC(=O)c1ccc2c(c1)NC(=O)/C2=C(\Nc1ccc(N(C)C(=O)CN2CCN(C)CC2)cc1)c1ccccc1` [Nintedanib (BIBF 1120)]: the cell viability turned out to be 83.62 ± 0.69%.

On to `Oc1cccc(-c2nc(N3CCOCC3)c3oc4ncccc4c3n2)c1`, for which the cell viability was 94.1 ± 2.2%.

For `NC[C@@](O)(c1ccc(Cl)cc1)c1ccc(-c2cn[nH]c2)cc1`, the cell viability was 108 ± 8.3%.

As to `COc1cc(Nc2ncc(F)c(Nc3ccc4c(n3)NC(=O)C(C)(C)O4)n2)cc(OC)c1OC` [R406 free base], the cell viability is 101.7 ± 0.97%.

`COc1ccc2cc1Oc1ccc(cc1)C[C@H]1c3cc(c(OC)cc3CCN1C)Oc1c(O)c(OC)cc3c1[C@H](C2)N(C)CC3` [Fangchinoline]: the cell viability is 90.9 ± 1.6%.

For the compound `CN(C)C/C=C/C(=O)Nc1ccc(C(=O)Nc2cccc(Nc3ncc(Cl)c(-c4c[nH]c5ccccc45)n3)c2)cc1`, the cell viability was determined as 88 ± 18%.

For `COc1ccc(CCNCc2ccc(OCc3ccc(Cl)nc3)c(OC)c2)cc1OC` [SBE 13 hydrochloride], the cell viability amounted to 99.3 ± 18%.

With `Cc1cc(C)c(/C=C2\C(=O)Nc3ccccc32)[nH]1` [Semaxanib (SU5416)], the cell viability worked out at 82.4 ± 11%.

For the compound `C[C@H]1[C@H](C)CC[C@]2(C(=O)O)CC[C@]3(C)C(=CC[C@@H]4[C@@]5(C)C[C@@H](O)[C@H](O)[C@@](C)(CO)[C@@H]5CC[C@]43C)[C@H]12` [Asiatic acid], the cell viability was determined as 107 ± 22%.

On to `COc1cc2ncnc(Nc3cccc(Br)c3)c2cc1OC`, for which the cell viability is 93.4% and 102%.

Consider `CC(C)=CCC[C@](C)(O[C@@H]1O[C@H](CO)[C@@H](O)[C@H](O)[C@H]1O)[C@H]1CC[C@]2(C)[C@@H]1[C@H](O)C[C@@H]1[C@@]3(C)CC[C@H](O)C(C)(C)[C@@H]3[C@@H](O[C@@H]3O[C@H](CO)[C@@H](O)[C@H](O)[C@H]3O[C@@H]3OC[C@@H](O)[C@H](O)[C@H]3O)C[C@]12C` [Notoginsenoside R1], for which the cell viability amounted to 110 ± 13%.

Regarding `FC(F)(F)c1ccc(CNc2ccc(Cc3c[nH]c4ncc(Cl)cc34)cn2)cc1`, the cell viability was 112.2 ± 0.43%.

Turning to `COc1cc(N2CCC(N3CCN(C)CC3)CC2)ccc1Nc1ncnc(Nc2ccccc2S(=O)(=O)C(C)C)n1`, the cell viability was 96.5 ± 3.9%.

With `Cc1cc(O)c2c(c1)C(=O)c1cc(O)cc(O)c1C2=O` [Emodin], the cell viability turned out to be 91.2 ± 7.2%.

As for `C=CC(=O)Nc1cc2c(Nc3ccc(F)c(Cl)c3)ncnc2cc1OCCCN1CCOCC1` [Canertinib (CI-1033)], the cell viability stood at 118 ± 10%.

For `Cc1ncc(-c2ccnc(Nc3ccc(S(C)(=O)=O)cc3)n2)n1C(C)C`, the cell viability worked out at 102 ± 14%.

On to `Nc1nccc(Oc2ccc3c(C(=O)Nc4cccc(C(F)(F)F)c4)cccc3c2)n1`, for which the cell viability worked out at 94.7 ± 6.4%.

In the case of `N#Cc1ccc2[nH]c(O)c(-c3ccc(CN4CCOCC4)cn3)c2c1`, the cell viability amounted to 112 ± 0.85%.

On to `CCC(=O)N1CCN(c2ccc(-n3c(=O)ccc4cnc5ccc(-c6cnc7ccccc7c6)cc5c43)cc2C(F)(F)F)CC1` [Torin 1], for which the cell viability worked out at 104 ± 4.5%.

Turning to `COc1ccc(C(=C2C(=O)Nc3ccccc32)c2ccc(OC)cc2)cc1`, the cell viability came to 95.1 ± 2.4%.

On to `O=C1Cc2c([nH]c3ccc(Br)cc23)-c2ccccc2N1` [Kenpaullone], for which the cell viability stood at 88 ± 2.5%.

Turning to `CCOc1cc2ncc(C#N)c(Nc3ccc(OCc4ccccn4)c(Cl)c3)c2cc1NC(=O)/C=C/CN(C)C` [Neratinib(HKI-272)], the cell viability came to 106 ± 20%.

In the case of `CC(C)(C)[Si](C)(C)Oc1ccc2oc(=O)c3c(c2c1)CCCN3`, the cell viability came out at 108 ± 12%.

On to `COc1ccc(S(=O)(=O)N(CCO)c2ccccc2CN(C)C/C=C/c2ccc(Cl)cc2)cc1` [KN-93 Phosphate], for which the cell viability worked out at 99.1 ± 2.2%.

Regarding `CCN(CC)CCNC(=O)c1c(C)[nH]c(/C=C2\C(=O)Nc3ccc(F)cc32)c1C` [Sunitinib Malate], the cell viability came out at 83.1 ± 1.1%.

With `C[C@@H](Oc1ccc2[nH]nc(/C=C/c3cnn(CCO)c3)c2c1)c1c(Cl)cncc1Cl`, the cell viability was 97.5 ± 12%.

For the compound `CNC(=O)c1cc(Oc2ccc(NC(=O)c3cccc(C(F)(F)F)c3)cc2)ccn1`, the cell viability stood at 96.3 ± 16%.

With `N#Cc1c(-c2ccccc2)cc(-c2cc(Br)ccc2O)[nH]c1=O`, the cell viability was found to be 125 ± 30%.

For `O=C(Nc1ccc2[nH]nc(-c3ccncc3)c2c1)[C@@H]1CCN(CC(=O)N2CCN(c3ccc(-c4ncccn4)cc3)CC2)C1`, the cell viability turned out to be 92 ± 12%.

For the compound `CCCCCCCCCCCCCC#CC(=O)[C@@H]1COC(C)(C)N1C(=O)OC(C)(C)C`, the cell viability was found to be 108 ± 11%.

In the case of `Cc1cc(Nc2cc(N3CCN(C)CC3)nc(/C=C/c3ccccc3)n2)n[nH]1`, the cell viability is 89.6 ± 1.1%.

For `COc1cc2nccc(Oc3ccc(NC(=O)C4(C(=O)Nc5ccc(F)cc5)CC4)cc3)c2cc1OC` [XL184(Cabozantinib malate)], the cell viability came out at 15 ± 7.9%.
